The structures appear in SMILES notation. Out of some 140,000 compounds screened, about 4,300 (3.1%) were called active. About 21% were inconclusive and are not listed. This is one part of a sample in which actives are shown more often than they occur. Values without a mark were called inactive.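 The calls were made as follows: active = readout at or below -70, meaning at least 70% loss of cells showing the perinucleolar compartment, a nuclear body marking cancer cells; inconclusive = readout between -30 and a set limit; inactive = the rest.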

A short description of the assay: High Content Assay for Compounds that inhibit the Assembly of the Perinucleolar Compartment.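 Also: plate controls were DMSO wells for no effect and camptothecin positive control wells for full effect.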 Particulars: PC3M PTB-GFP, PNC prevalence imaging, 16 h; at 10 µM; stronger effect = lower value. The gist of the method:
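PC3M cells stably expressing PTB-GFP, 750–1000 cells/well, treated 16 h at 37 °C with compound (23 nl of library stock), in duplicate. After paraformaldehyde fixation and Hoechst stain, imaged at 20x; PNC prevalence scored by image analysis.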
As for `O=C(NCc1cccnc1)c1cn(-c2ccccc2)nc1-c1cccs1`, the activity change (PNC), negative = inhibition was -139% (active).

Regarding `COc1ccc(CC(=O)Nc2c3c(nn2-c2cccc(Cl)c2)CS(=O)C3)cc1` (stereo not drawn), the activity change (PNC), negative = inhibition was -119% (active).

For the compound `CC1CCCN(CCOCCOc2ccccc2-c2ccccc2)C1` (stereo not drawn), the activity change (PNC), negative = inhibition is 40%.

Consider `Cc1cc(Nc2ccccc2)n(C(=O)c2ccc(N)cc2)n1`, for which the activity change (PNC), negative = inhibition was -86.2% (active).

Regarding `O=C(c1ccc(CSc2ccccc2)cc1)N1CCCCCC1`, the activity change (PNC), negative = inhibition is -13.8%.

On to `CCOC(=O)c1c(-c2ccc(C)cc2C)csc1NC(=O)CSc1nnnn1C`, for which the activity change (PNC), negative = inhibition is -85.2% (active).

Consider `CCOC(=O)c1ccc(NC(=O)CSc2ncccn2)cc1`, for which the activity change (PNC), negative = inhibition is -27.8%.

`CC1CCc2sc(C(=O)N/N=C/C3CCCCC3)cc2C1` (stereo not drawn): the activity change (PNC), negative = inhibition is -24%.

`CCOC(=O)N1CCN(CC(=O)c2c(C)[nH]c3ccccc23)CC1`: the activity change (PNC), negative = inhibition is -18.6%.

Take `CCC(C)(C(=O)Nc1ccccc1C)N(C(=O)CNC(C)=O)c1ccc(C)cc1` (stereo not drawn): the activity change (PNC), negative = inhibition is -15.4%.

Regarding `Cc1[nH]c2ccccc2c1/C=N\NC(=O)Cn1nnc(-c2ccccc2)n1`, the activity change (PNC), negative = inhibition was 40.3%.

For the compound `Cc1noc(C)c1C(=O)N1CCOCC1`, the activity change (PNC), negative = inhibition was 0.83%.

For `O=C(C/C(=N\NC(=O)c1ccccc1Br)C(F)(F)F)c1cccs1`, the activity change (PNC), negative = inhibition is -25.7%.

As for `COc1cc(NC(=O)c2ccccc2NS(=O)(=O)c2ccc(Cl)s2)cc(OC)c1`, the activity change (PNC), negative = inhibition is -4.27%.

For `COc1ccc(N2C(=O)C(CC(=O)Nc3ccc(F)cc3)N(CCc3cccs3)C2=O)cc1` (stereo not drawn), the activity change (PNC), negative = inhibition is 20.2%.

As to `C/C(CCC(=O)OC[C@H]1O[C@H](C#Cc2ccccc2)C=C[C@@H]1Oc1ccc(C)cc1)=N\OC[C@@H](O)[C@H]1O[C@@H]2OC(C)(C)O[C@@H]2[C@H]1O`, the activity change (PNC), negative = inhibition was 49%.

As for `C=CCNC(=O)/C(=C\c1cccc([N+](=O)[O-])c1)NC(=O)c1ccccc1`, the activity change (PNC), negative = inhibition is 48.8%.

As for `Cc1cccc(NC(=O)C2CC(=O)OC23CCCC3)c1` (stereo not drawn), the activity change (PNC), negative = inhibition was -100% (active).

For the compound `Cc1cc(=O)oc2cc(OCC3CC(c4ccccc4Cl)=NO3)ccc12` (stereo not drawn), the activity change (PNC), negative = inhibition was -89.5% (active).

As for `NC1=C([N+](=O)[O-])C(c2ccccc2)C2=C(CCCC2=O)O1` (stereo not drawn), the activity change (PNC), negative = inhibition is 6.59%.

As for `CC(C)CC(CO)N1CCN(C(=O)c2ccc(Cl)cc2Cl)CCC1=O` (stereo not drawn), the activity change (PNC), negative = inhibition was -91.5% (active).

For the compound `Cc1cccc(CC(=O)Nc2c3c(nn2-c2cccc(Cl)c2)CS(=O)C3)c1` (stereo not drawn), the activity change (PNC), negative = inhibition was -2.34%.

For `CCS(=O)(=O)N1Cc2ccccc2CC1C(=O)Nc1nc2ccc(F)cc2s1` (stereo not drawn), the activity change (PNC), negative = inhibition is 48.1%.

For the compound `C=CCN(c1ccc(C(=O)Nc2cc(C)cc(C)c2)cc1)S(C)(=O)=O`, the activity change (PNC), negative = inhibition is 0%.

As to `Cc1c(Cl)c([N+](=O)[O-])nn1CCCC(=O)NC(C)c1ccccc1` (stereo not drawn), the activity change (PNC), negative = inhibition is -83.2% (active).

In the case of `CCC1=NN(C(=O)Cc2ccc([N+](=O)[O-])cc2)C(O)(c2ccc(Br)cc2)C1` (stereo not drawn), the activity change (PNC), negative = inhibition is 99.6%.

Turning to `CCCOC(=O)c1[nH]c2c(c1C)C(=O)CC(c1cccs1)C2` (stereo not drawn), the activity change (PNC), negative = inhibition is -85.9% (active).

`C/C(=N\NC(=O)Cc1ccc(Cl)cc1)c1ccccn1`: the activity change (PNC), negative = inhibition was -18.2%.

Regarding `COC(=O)/C(C#N)=C/c1occc1C`, the activity change (PNC), negative = inhibition is 11.3%.

In the case of `COCCNC(=O)c1ccccc1NS(=O)(=O)c1ccc(C)c([N+](=O)[O-])c1`, the activity change (PNC), negative = inhibition is 33%.

For the compound `O=C(COC(=O)c1cc([N+](=O)[O-])ccc1NCc1ccccc1)NC1CCCCC1`, the activity change (PNC), negative = inhibition was 50.7%.

Consider `CCCCn1c(SCc2ncc(-c3ccccc3)o2)nc2cc(S(N)(=O)=O)ccc21`, for which the activity change (PNC), negative = inhibition was 27%.

For the compound `Cc1noc(NS(=O)(=O)c2ccc(NC(=O)C34CCC(CC3)C4)cc2)c1C`, the activity change (PNC), negative = inhibition is -120% (active).

Turning to `CCCc1cc(-c2nc(-c3ccc(C)cc3)cs2)ccn1`, the activity change (PNC), negative = inhibition was 10.4%.

Take `CCn1nc(C)c(/C=N/NC(=O)Cc2ccc(Cl)cc2)c1C`: the activity change (PNC), negative = inhibition is 49.9%.

`CSc1ccc(/C=C/C(=O)NC23CC4CC(CC(C4)C2)C3)cc1`: the activity change (PNC), negative = inhibition was 11.8%.

Turning to `Cc1nn(Cc2ccc(Cl)cc2)c(Cl)c1/C=N/NC(=O)c1cccnc1`, the activity change (PNC), negative = inhibition was 35.8%.

With `O=C(/C=C/c1cccs1)NCc1cccnc1`, the activity change (PNC), negative = inhibition is -0.603%.

For `Cc1nc(CNS(=O)(=O)c2cccnc2)cs1`, the activity change (PNC), negative = inhibition is 14.3%.

On to `CCOC(=O)C1=C(C)N=c2s/c(=C\C(=O)OC)c(=O)n2C1c1ccc(OC)cc1` (stereo not drawn), for which the activity change (PNC), negative = inhibition was 0.912%.

In the case of `CN1CCN(c2ccc(S(=O)(=O)N3CCCCC3)cc2NC(=O)Cc2ccccc2F)CC1`, the activity change (PNC), negative = inhibition is 41.3%.

`CCn1c(NC(=O)c2nn(C)cc2Br)nc2ccccc21`: the activity change (PNC), negative = inhibition is -114% (active).

As for `COc1ccc(NC(=O)Cn2c(=O)n(Cc3ccco3)c(=O)c3ccccc32)cc1`, the activity change (PNC), negative = inhibition was -2.68%.

Take `COC(=O)c1ccc(CSc2nc3ccccc3c(=O)n2-c2cccc(OC)c2)o1`: the activity change (PNC), negative = inhibition was 7.85%.

Turning to `Cc1ccc(NC(=O)c2cccs2)cc1S(=O)(=O)N(C)C`, the activity change (PNC), negative = inhibition is 22.8%.

As for `Cc1cc(C)n(-c2cc(Oc3ccccc3)ncn2)n1`, the activity change (PNC), negative = inhibition was 61.7%.

Regarding `NS(=O)(=O)c1ccc(NS(=O)(=O)/C=C/c2ccccc2)cc1`, the activity change (PNC), negative = inhibition was -5.65%.

Regarding `O=C1OC(OC(=O)c2ccccc2Br)C(N2CCOCC2)=C1Cl` (stereo not drawn), the activity change (PNC), negative = inhibition was 84.2%.

(Values after PubChem BioAssay AID2417 (National Center for Advancing Translational Sciences (NCATS), 2010).)
